The text below walks through data of the antibiotic and cytotoxicity screens of Wong et al. (2023).

In all, about 39,000 compounds went through this assay and about 3,300 (8.5%) were called active. The list comes from a sample in which actives are over-represented; it also holds similar structures and randomly drawn compounds.

The assay relates to HepG2. The experiment in a line: cytotoxicity call (relative viability < 0.9). The settings on record: 10 µM.
On to `C[C@H](CO)N1C[C@H](C)[C@@H](CN(C)Cc2ccncc2)Oc2c(NC(=O)c3cnccn3)cccc2C1=O`, for which the cytotoxicity call was “inactive”.

Take `Cc1ccc2sc(C)nc2c1`: the cytotoxicity call was “inactive”.

As to `C[C@H]1CCCCO[C@@H](CN(C)Cc2ccncc2)[C@@H](C)CN([C@@H](C)CO)C(=O)c2cc(NC(=O)CCC(F)(F)F)ccc2O1`, the cytotoxicity call was “inactive”.

`C[C@@H]1CN([C@@H](C)CO)S(=O)(=O)c2ccc(C#CCN(C)C)cc2O[C@H]1CN(C)Cc1ccc(F)cc1`: the cytotoxicity call was “inactive”.

`C[C@@H]1CCCCO[C@H](CN(C)C(=O)CCCN(C)C)[C@H](C)CN([C@@H](C)CO)C(=O)c2cc(NC(=O)Nc3ccc(C(F)(F)F)cc3)ccc2O1`: the cytotoxicity call was “inactive”.

For the compound `COc1ccc(S(=O)(=O)Nc2ccc3c(c2)C(=O)N([C@@H](C)CO)C[C@@H](C)[C@H](CN(C)C(=O)Nc2c(C)noc2C)OCCCC[C@H](C)O3)cc1`, the cytotoxicity call was “inactive”.

In the case of `C=CCc1ccccc1OCC(O)CNC(C)C.Cl` (stereo not drawn), the cytotoxicity call was “active”.

Turning to `COc1ccc(S(=O)(=O)N(C)C[C@@H]2Oc3ccc(NC(=O)NC(C)C)cc3CC(=O)N([C@H](C)CO)C[C@@H]2C)cc1`, the cytotoxicity call was “inactive”.

Turning to `COc1cccc(CNC(=O)C[C@@H]2C=C[C@H](NC(=O)C3CCOCC3)[C@H](CO)O2)c1`, the cytotoxicity call was “inactive”.

As to `C[C@H](CO)N1C[C@H](C)[C@H](CN(C)C(=O)Nc2ccc(F)cc2)OCCCC[C@H](C)Oc2ccc(NC(=O)C3CCCC3)cc2C1=O`, the cytotoxicity call was “inactive”.

For the compound `C[C@@H]1CCCCO[C@@H](CN(C)Cc2ccc3c(c2)OCO3)[C@H](C)CN([C@H](C)CO)C(=O)c2cc(NC(=O)Nc3ccc(C(F)(F)F)cc3)ccc2O1`, the cytotoxicity call is “active”.

Regarding `Cc1nnc(N2CCC[C@]3(CN(C(=O)CO)CCO3)C2)o1`, the cytotoxicity call is “inactive”.

Consider `CN1CCN(C(=O)C[C@@H]2CC[C@H]3[C@@H](COC[C@H](O)CN3CC3CCCC3)O2)CC1`, for which the cytotoxicity call is “inactive”.

Consider `COc1ccc(NC(=O)N(C)C[C@@H]2Oc3c(NC(=O)c4cc(C)nn4C)cccc3C(=O)N([C@@H](C)CO)C[C@@H]2C)cc1`, for which the cytotoxicity call was “inactive”.

As to `CC/C=C\C/C=C\C/C=C\C/C=C\C/C=C\C/C=C\CCC(=O)OCC`, the cytotoxicity call was “inactive”.

With `NCCn1cccn1`, the cytotoxicity call is “inactive”.

For the compound `C[C@@H]1CCCCO[C@H](CN(C)Cc2ccc3c(c2)OCO3)[C@@H](C)CN([C@@H](C)CO)C(=O)c2cc(NC(=O)Nc3ccc(C(F)(F)F)cc3)ccc2O1`, the cytotoxicity call is “active”.

For `C[C@@H]1CN([C@@H](C)CO)C(=O)c2cc(NC(=O)Nc3ccccc3)ccc2O[C@@H](C)CCCCO[C@H]1CN(C)C(=O)CCC(F)(F)F`, the cytotoxicity call is “inactive”.

Regarding `C[C@@H]1CN([C@@H](C)CO[Si](C)(C)C(C)(C)C)C(=O)c2cc(NC(=O)Nc3ccccc3)ccc2O[C@@H](C)CCCCO[C@H]1CN(C)S(=O)(=O)c1ccc(F)cc1`, the cytotoxicity call is “active”.

Regarding `C[C@@H]1CN([C@@H](C)CO)C(=O)c2cccc(NC(=O)Nc3ccc(C(F)(F)F)cc3)c2O[C@H]1CN(C)Cc1ccc(C(=O)Nc2ccccc2N)cc1`, the cytotoxicity call is “active”.

Consider `COc1ccc(NC(=O)Nc2ccc3c(c2)C(=O)N([C@H](C)CO)C[C@@H](C)[C@H](CN(C)C(=O)Nc2ccc(C(F)(F)F)cc2)OCCCC[C@@H](C)O3)cc1`, for which the cytotoxicity call was “inactive”.

On to `COc1ccc(Br)cc1S(=O)(=O)NC(=O)/C=C/c1ccccc1Cc1ccc2ccccc2c1`, for which the cytotoxicity call was “inactive”.

As for `Cc1ccc(S(=O)(=O)Nc2ccc3c(c2)C(=O)N([C@@H](C)CO)C[C@@H](C)[C@H](CN(C)Cc2ccc4c(c2)OCO4)OCCCC[C@@H](C)O3)cc1`, the cytotoxicity call is “inactive”.

In the case of `C[C@@H]1CN([C@H](C)CO)C(=O)Cc2cc(NC(=O)C3CCCCC3)ccc2O[C@@H]1CN(C)Cc1ccc(C(=O)Nc2ccccc2N)cc1`, the cytotoxicity call was “active”.

Take `C[C@H](NC(=O)C[C@H]1CC[C@@H](NC(=O)CN2CCOCC2)[C@@H](CO)O1)c1ccccc1`: the cytotoxicity call is “inactive”.

Consider `C[C@@H]1CN([C@H](C)CO)C(=O)Cc2cc(NC(=O)C3CC3)ccc2O[C@H]1CN(C)Cc1ccc2c(c1)OCO2`, for which the cytotoxicity call is “inactive”.

For the compound `CC(C)(C)OC(=O)C[C@H]1CC=CC[C@@H](CC(=O)NCCO)C(=O)N[C@@H](Cc2ccccc2)COC1=O`, the cytotoxicity call is “inactive”.

With `COc1ccc(NC(=O)Nc2ccc3c(c2)C(=O)N([C@H](C)CO)C[C@H](C)[C@H](CN(C)C(=O)NC2CCCCC2)OCCCC[C@H](C)O3)cc1`, the cytotoxicity call is “inactive”.

On to `C[C@@H]1CN([C@@H](C)CO)C(=O)CCCn2nncc2CO[C@H]1CN(C)C(=O)Nc1ccccc1C(F)(F)F`, for which the cytotoxicity call is “inactive”.

Take `C[C@@H]1CCCCO[C@@H](CN(C)C(=O)c2ccccc2)[C@@H](C)CN([C@H](C)CO)C(=O)c2cc(NC(=O)Nc3ccc(C(F)(F)F)cc3)ccc2O1`: the cytotoxicity call was “active”.

For `CO[C@@H](CCO)[C@@H](O)c1ccc(O)c(F)c1`, the cytotoxicity call was “inactive”.

On to `CN[C@H]1CC[C@@H](c2ccc(Cl)c(Cl)c2)c2ccccc21`, for which the cytotoxicity call was “active”.

With `C[C@@H]1O[C@@H](O[C@H]2[C@H](O)[C@@H](O)[C@H](OC(=O)[C@]34CCC(C)(C)C[C@H]3C3=CC[C@H]5[C@@]6(C)CC[C@H](O[C@@H]7O[C@H](C(=O)O)[C@@H](O)[C@H](O)[C@H]7O)C(C)(C)[C@@H]6CC[C@@]5(C)[C@]3(C)CC4)O[C@@H]2CO)[C@H](O)[C@H](O)[C@H]1O`, the cytotoxicity call is “inactive”.

As to `COc1ccc(S(=O)(=O)N(C)C[C@H]2OCCCC[C@H](C)Oc3ccc(NC(=O)Nc4ccc5c(c4)OCO5)cc3C(=O)N([C@H](C)CO)C[C@H]2C)cc1`, the cytotoxicity call is “inactive”.

Take `CC(C)NC(=O)Nc1cccc2c1O[C@H](CN(C)Cc1ccc(-c3ccccc3)cc1)[C@@H](C)CN([C@@H](C)CO)C2=O`: the cytotoxicity call is “active”.

Turning to `COc1ccc(CN(C)C[C@@H]2Oc3c(NC(=O)c4cnccn4)cccc3C(=O)N([C@@H](C)CO)C[C@H]2C)cc1`, the cytotoxicity call was “inactive”.

As for `CCC(=O)N1Cc2cc(C(=O)Nc3nccs3)nc(-c3cccc(-c4ccccc4OC)c3)c2[C@H]1CCO`, the cytotoxicity call is “inactive”.

Consider `C[C@H](CO)N1C[C@H](C)[C@H](CN(C)C)OCCCC[C@H](C)Oc2ccc(NC(=O)Nc3cccc4ccccc34)cc2C1=O`, for which the cytotoxicity call is “inactive”.

Take `C[C@@H]1CN([C@H](C)CO)C(=O)c2cccc(NC(=O)CCCCCC(=O)Nc3ccccc3N)c2O[C@H]1CN(C)CC1CCCCC1`: the cytotoxicity call was “active”.

On to `Cc1c(C)c2c(c(C)c1OC(=O)CCC(=O)O)CC[C@@](C)(CCC[C@H](C)CCC[C@H](C)CCCC(C)C)O2`, for which the cytotoxicity call is “inactive”.

With `C[C@H](CO)N1C[C@H](C)[C@H](CN(C)Cc2ccc(Oc3ccccc3)cc2)Oc2ccc(NS(=O)(=O)c3ccc(Cl)cc3)cc2CC1=O`, the cytotoxicity call is “active”.

On to `CSCC[C@H]1NC(=O)NC1=O`, for which the cytotoxicity call is “inactive”.

With `C=C[C@](C)(O)CCC[C@H](C)CCC[C@H](C)CCCC(C)C`, the cytotoxicity call is “inactive”.

With `C[C@@H]1CCCCO[C@H](CN(C)S(=O)(=O)c2ccc(Cl)cc2)[C@H](C)CN([C@@H](C)CO)C(=O)c2cc(NS(=O)(=O)c3ccc(F)cc3)ccc2O1`, the cytotoxicity call was “active”.

`COc1ccc(NC(=O)Nc2ccc3c(c2)C(=O)N([C@H](C)CO)C[C@H](C)[C@H](CN(C)S(=O)(=O)c2ccc(C)cc2)OCCCC[C@H](C)O3)cc1`: the cytotoxicity call is “inactive”.

`C[C@H](CO)N1C[C@H](C)[C@H](CN(C)Cc2ccc(Cl)c(Cl)c2)Oc2c(NC(=O)Nc3ccccc3)cccc2C1=O`: the cytotoxicity call was “inactive”.

Take `C[C@@H]1CCCCO[C@H](CN(C)S(=O)(=O)c2ccc(Cl)cc2)[C@H](C)CN([C@@H](C)CO)C(=O)c2cc(NC(=O)CCC(F)(F)F)ccc2O1`: the cytotoxicity call is “inactive”.

For the compound `CCCN(C)C[C@H]1Oc2cc(C#Cc3cccc(OC)c3)ccc2S(=O)(=O)N([C@@H](C)CO)C[C@H]1C`, the cytotoxicity call was “inactive”.

In the case of `CNc1cc(=O)n(C)c(=O)n1C`, the cytotoxicity call is “inactive”.

For `C[C@@H]1CN([C@@H](C)CO)C(=O)c2cc(NC(=O)Nc3ccc4c(c3)OCO4)ccc2O[C@@H]1CN(C)Cc1ccc(Cl)c(Cl)c1`, the cytotoxicity call was “active”.

For the compound `C[C@@H]1CN([C@@H](C)CO)C(=O)c2cc(NC(=O)CCCN(C)C)ccc2O[C@@H]1CN(C)Cc1ccc(Oc2ccccc2)cc1`, the cytotoxicity call was “active”.

`Cc1noc(C)c1S(=O)(=O)N(C)C[C@H]1Oc2ccc(NC(=O)Cc3cn(C)c4ccccc34)cc2CC(=O)N([C@H](C)CO)C[C@@H]1C`: the cytotoxicity call was “inactive”.

For `C[C@@H]1CN([C@@H](C)CO)C(=O)c2cc(NC(=O)c3ccncc3)ccc2O[C@@H](C)CCCCO[C@H]1CN(C)C(=O)C1CCCCC1`, the cytotoxicity call was “inactive”.

As for `Fc1ccccc1[C@H]1Nc2ccc3ccccc3c2[C@H]2C=CC[C@@H]21`, the cytotoxicity call is “inactive”.

For the compound `Cn1cnc(S(=O)(=O)N[C@@H]2CC[C@H](CC(=O)NCC3CC3)O[C@H]2CO)c1`, the cytotoxicity call is “inactive”.

As to `O=C(C[C@@H]1CC[C@@H]2[C@H](COC[C@H](O)CN2C(=O)Nc2ccc(Cl)cc2)O1)NCCc1ccncc1`, the cytotoxicity call is “inactive”.

`C[N+]1(C)C[C@@H](O)C[C@H]1C(=O)O`: the cytotoxicity call is “inactive”.

On to `C[C@H]1CN([C@@H](C)CO)S(=O)(=O)c2ccc(-c3ccncc3)cc2O[C@@H]1CN(C)Cc1ccc(Oc2ccccc2)cc1`, for which the cytotoxicity call is “inactive”.

As for `Cc1nn(C)cc1NC(=O)C[C@H]1CC[C@H]2[C@@H](COc3ccc(NC(=O)C4CCOCC4)cc3C(=O)N2C)O1`, the cytotoxicity call was “inactive”.

Turning to `CCS(=O)(=O)NCC[C@H]1CC[C@H](NC(=O)C2CCOCC2)[C@@H](CO)O1`, the cytotoxicity call is “inactive”.

On to `C[C@H]1CCCCO[C@H](CN(C)C(=O)NC2CCCCC2)[C@@H](C)CN([C@@H](C)CO)C(=O)c2cc(NC(=O)CCC(F)(F)F)ccc2O1`, for which the cytotoxicity call is “inactive”.

With `COc1ccc(S(=O)(=O)N(C)C[C@H]2Oc3ccc(NS(=O)(=O)c4ccccc4)cc3CC(=O)N([C@H](C)CO)C[C@H]2C)cc1`, the cytotoxicity call is “inactive”.

On to `C[C@H](CO)N1C[C@H](C)[C@@H](CN(C)S(=O)(=O)c2cn(C)cn2)Oc2ccc(N(C)C)cc2CC1=O`, for which the cytotoxicity call was “inactive”.

For the compound `C=C(C)COc1ccc([N+](=O)[O-])cc1`, the cytotoxicity call is “inactive”.

For the compound `CN(Cc1cc(Br)cc(Br)c1N)C1CCCCC1.Cl`, the cytotoxicity call was “inactive”.

For the compound `C[C@H]1CN([C@@H](C)CO)S(=O)(=O)c2ccc(C#Cc3ccccc3F)cc2O[C@@H]1CN(C)C(=O)Cc1cccnc1`, the cytotoxicity call is “inactive”.

Take `COc1ccc(CN(C)C[C@H]2Oc3c(NC(=O)c4ccc(-c5nccs5)cc4)cccc3C(=O)N([C@H](C)CO)C[C@@H]2C)cc1`: the cytotoxicity call is “inactive”.

As for `C[C@@H]1CCCCO[C@H](CN(C)Cc2ccncc2)[C@@H](C)CN([C@@H](C)CO)C(=O)c2cc(NC(=O)Nc3ccc(F)cc3)ccc2O1`, the cytotoxicity call is “inactive”.
